# Assay results: the supplement of paper PMC8728848
# The full list was thinned out, with the strongest signals kept by preference.
# B1: ZG-16 (Homo sapiens), O60844 (protein)
# chain: IQARSSSYSGEYGSGGGKRFSHSGNQLDGPITALRVRVNTYYIVGLQVRYGKVWSDYVGGRNGDLEEIFLHPGESVIQVSGKYKWYLKKLVFVTDKGRYLSFGKDSGTSFNAVPLHPNTVLRFISGRSGSLIDAIGLHWDVYPTSCSRCSRGSDDDDKAEPRGPTIKPCPPCKCPAPNLLGGPSVFIFPPKIKDVLMISLSPIVTCVVVDVSEDDPDVQISWFVNNVEVHTAQTQTHREDYNSTLRVVSALPIQHQDWMSGKEFKCKVNNKDLPAPIERTISKPKGSVRAPQVYVLPPPEEEMTKKQVTLTCMVTDFMPEDIYVEWTNNGKTELNYKNTEPVLDSDGSYFMYSKLRVEKKNWVERNSYSCSVVHEGLHNHHTTKSFSRTPGKRTYHHHHHHARKLTR
# Key:
# Experiment in all cases: glycan array binding signal (z-score within array); higher = stronger binding
# Settings in all cases: glycan notation: IUPAC condensed, linker removed
# [1] = target: Fuc(a1-2)Gal(b1-3)[Fuc(a1-4)]GlcNAc(b1-3)[Fuc(a1-3)[Gal(b1-4)]GlcNAc(b1-6)]Gal(b1-4)Glc
# Summary of the method: (§1)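 Columns mapping to the same glycan were averaged after glycan names were converted to IUPAC-condensed notation. The data come from 3228 arrays in the Consortium for Functional Glycomics database, limited to those with an available protein sequence. Binding is reported as a within-array Z-score averaged across arrays of one protein sequence and across linkers.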
# [2] = target: Fuc(a1-2)Gal(b1-4)GlcNAc6S
# Summary of the method: as §1
# Fuc(a1-2)[Gal(a1-3)]Gal = target: Fuc(a1-2)[Gal(a1-3)]Gal
# Summary of the method: as §1
# [3] = target: Fuc(a1-3)[Gal(b1-4)]GlcNAc(b1-2)Man(a1-3)[Fuc(a1-3)[Gal(b1-4)]GlcNAc(b1-2)Man(a1-6)]Man(b1-4)GlcNAc(b1-4)GlcNAc
# Summary of the method: as §1
# [4] = target: Gal(a1-3)Gal(b1-4)[Fuc(a1-3)]GlcNAc(b1-2)Man(a1-3)[Gal(a1-3)Gal(b1-4)[Fuc(a1-3)]GlcNAc(b1-2)Man(a1-6)]Man(b1-4)GlcNAc(b1-4)GlcNAc
# Summary of the method: as §1
# [5] = target: Gal(a1-4)Gal(b1-4)GlcNAc(b1-2)Man(a1-3)[Gal(a1-4)Gal(b1-4)GlcNAc(b1-2)Man(a1-6)]Man(b1-4)GlcNAc(b1-4)GlcNAc
# Summary of the method: as §1
# Gal(b1-3)Gal = target: Gal(b1-3)Gal
# Summary of the method: as §1
# [6] = target: Gal(b1-3)GalNAc(a1-3)[Fuc(a1-2)]Gal(b1-4)Glc
# Summary of the method: as §1
# [7] = target: Gal(b1-3)GlcNAc(b1-2)Man(a1-3)[Gal(b1-3)GlcNAc(b1-2)Man(a1-6)]Man(b1-4)GlcNAc(b1-4)GlcNAc
# Summary of the method: as §1
# [8] = target: Gal(b1-3)GlcNAc(b1-3)Gal(b1-4)Glc
# Summary of the method: as §1
# [9] = target: Gal(b1-4)GlcNAc(b1-2)Man(a1-3)[Man(a1-6)]Man(b1-4)GlcNAc(b1-4)GlcNAc
# Summary of the method: as §1
# [10] = target: Gal(b1-4)GlcNAc(b1-2)[Gal(b1-4)GlcNAc(b1-4)]Man(a1-3)[Gal(b1-4)GlcNAc(b1-2)Man(a1-6)]Man(b1-4)GlcNAc(b1-4)GlcNAc
# Summary of the method: as §1
# Gal6S(b1-4)Glc6S = target: Gal6S(b1-4)Glc6S
# Summary of the method: as §1
# GlcNAc(b1-3)Gal = target: GlcNAc(b1-3)Gal
# Summary of the method: as §1
# [11] = target: Man(a1-2)Man(a1-2)Man(a1-3)Man
# Summary of the method: as §1
# [12] = target: Man(a1-2)Man(a1-2)Man(a1-6)[Man(a1-3)]Man
# Summary of the method: as §1
# Man(a1-2)Man(a1-3)Man = target: Man(a1-2)Man(a1-3)Man
# Summary of the method: as §1
# [13] = target: Man(a1-2)Man(a1-3)[Man(a1-2)Man(a1-6)]Man
# Summary of the method: as §1
# [14] = target: Man(a1-2)Man(a1-3)[Man(a1-2)Man(a1-6)]Man(a1-6)[Man(a1-2)Man(a1-2)Man(a1-3)]Man
# Summary of the method: as §1
# [15] = target: Man(a1-2)Man(a1-6)[Man(a1-3)]Man(a1-6)[Man(a1-2)Man(a1-2)Man(a1-3)]Man
# Summary of the method: as §1
# Man(a1-3)[Man(a1-6)]Man = target: Man(a1-3)[Man(a1-6)]Man
# Summary of the method: as §1
# [16] = target: Man(a1-3)[Man(a1-6)]Man(b1-4)GlcNAc(b1-4)GlcNAc
# Summary of the method: as §1
# [17] = target: Neu5Ac(a2-3)Gal(b1-3)[Fuc(a1-4)]GlcNAc
# Summary of the method: as §1
# [18] = target: Neu5Ac(a2-3)Gal(b1-4)GlcNAc
# Summary of the method: as §1
# [19] = target: Neu5Ac(a2-3)Gal(b1-4)[Fuc(a1-3)]GlcNAc(b1-3)Gal
# Summary of the method: as §1
# [20] = target: Neu5Ac(a2-3)[GalNAc(b1-4)]Gal(b1-4)Glc
# Summary of the method: as §1
# [21] = target: Neu5Ac(a2-6)Gal(b1-4)GlcNAc(b1-2)Man(a1-6)Man(b1-4)GlcNAc(b1-4)GlcNAc
# Summary of the method: as §1
# [22] = target: Neu5Ac(a2-6)Gal(b1-4)GlcNAc(b1-3)Gal(b1-4)GlcNAc(b1-3)Gal(b1-4)GlcNAc
# Summary of the method: as §1
# [23] = target: Neu5Ac(b2-6)Gal(b1-4)GlcNAc
# Summary of the method: as §1
# [24] = target: Neu5Gc(a2-3)Gal(b1-3)[Fuc(a1-4)]GlcNAc
# Summary of the method: as §1
# [25] = target: Neu5Gc(a2-3)Gal(b1-4)[Fuc(a1-3)]GlcNAc
# Summary of the method: as §1
binder,measurement,setting,value
B1,glycan array binding signal (z-score),[1],-0.196
same,glycan array binding signal (z-score),[2],-0.185
same,glycan array binding signal (z-score),Fuc(a1-2)[Gal(a1-3)]Gal,-0.217
same,glycan array binding signal (z-score),[3],0.273
same,glycan array binding signal (z-score),[4],-0.158
same,glycan array binding signal (z-score),[5],-0.205
same,glycan array binding signal (z-score),Gal(b1-3)Gal,-0.222
same,glycan array binding signal (z-score),[6],-0.193
same,glycan array binding signal (z-score),[7],-0.189
same,glycan array binding signal (z-score),[8],-0.226
same,glycan array binding signal (z-score),[9],-0.146
same,glycan array binding signal (z-score),[10],-0.166
same,glycan array binding signal (z-score),Gal6S(b1-4)Glc6S,-0.16
same,glycan array binding signal (z-score),GlcNAc(b1-3)Gal,-0.231
same,glycan array binding signal (z-score),[11],8.34
same,glycan array binding signal (z-score),[12],5.61
same,glycan array binding signal (z-score),Man(a1-2)Man(a1-3)Man,9.52
same,glycan array binding signal (z-score),[13],3.69
same,glycan array binding signal (z-score),[14],1.94
same,glycan array binding signal (z-score),[15],5.95
same,glycan array binding signal (z-score),Man(a1-3)[Man(a1-6)]Man,4.25
same,glycan array binding signal (z-score),[16],-0.183
same,glycan array binding signal (z-score),[17],-0.202
same,glycan array binding signal (z-score),[18],-0.209
same,glycan array binding signal (z-score),[19],-0.127
same,glycan array binding signal (z-score),[20],-0.21
same,glycan array binding signal (z-score),[21],-0.209
same,glycan array binding signal (z-score),[22],-0.182
same,glycan array binding signal (z-score),[23],-0.221
same,glycan array binding signal (z-score),[24],-0.132
same,glycan array binding signal (z-score),[25],-0.11
